PubChem BioAssay (NCI)
The panel holds about 83,000 compounds, 20% with a hit somewhere; the sample as a whole holds those more often.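 Step 1: grow cells in 96-well plates. Step 2: add test compound at a single concentration. Step 3: incubate 48 h. Step 4: record percent growth.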 Unmarked numbers belong to inactive results. Calls of active or inactive are those of the source. The calls were made as follows: active = growth percent below 10; inactive = the rest.

These molecules were tested on LOX IMVI melanoma (assay: NCI-60 one-dose screen, 48 h (100 = growth as untreated, 0 = no growth, -100 = all killed)). Conditions: 10 µM unless noted.

COC(=O)[C@]12CCC(C)(C)C[C@H]1C1=CC[C@@H]3[C@@]4(C)C/C(=C/c5cccnc5)C(=O)C(C)(C)[C@@H]4CC[C@@]3(C)[C@]1(C)CC2 was tested, and the growth was -89.5% [100 µM] (active).
CC(C)[C@H]1COC(=O)N1[C@@H]1C(=O)N([C@@H](CCC(=O)N2CCN(C3CCCC3)CC2)C(=O)N[C@@H]2CCCc3ccccc32)[C@@H]1/C=C/c1cccc(Cl)c1 was tested, and the growth was -18.3% (active).
In the case of CC1(C)CC[C@]2(C(=O)O)CC[C@]3(C)C(=CC[C@@H]4[C@@]5(C)C/C(=C/c6ccco6)C(=O)C(C)(C)[C@@H]5CC[C@]43C)[C@@H]2C1, the growth is reported as -95.1% [100 µM] (active).

Compared with CCN=Cc1c(O)c(O)c(C(C)C)c2cc(C)c(-c3c(C)cc4c(C(C)C)c(O)c(O)c(C=NCC)c4c3O)c(O)c12, COc1cc(-c2nc(SCCC(C)C)nc(Nc3ccccc3)c2C#N)cc(OC)c1OC is higher in growth: 39.1% for the first, 99.4% for the second.

Going from O=c1cc(-c2ccccc2)oc2c(O)c(O)ccc12 to O=C(N/N=C\c1cc(Cl)ccc1O)N/N=C/c1cc(Cl)ccc1O, the growth falls from 53.9% to 42.6%.

Going from COc1ccc(C2NC(=O)C(C#N)c3c2sc2c(F)cccc32)cc1 (stereo not given) to Cc1ccc(S(=O)(=O)Oc2ccc([N+](=O)[O-])cc2[N+](=O)[O-])cc1, the growth falls from 45.6% to 10.1%.

Going from COCCCNc1nc(NC(=O)c2cc(OC)cc(OC)c2)cc(-c2cccnc2)n1 to O=C(N=c1n(-c2ccccc2)nc2n1CCN2C1=NCCN1)c1ccc(Cl)cc1, the growth falls from 94.5% to 61.2%.

The molecules below were run on SK-MEL-28 melanoma in the same assay as above. Conditions: 10 µM unless noted.

Going from CC1=CCc2ccccc21 to O=C(Nc1ccc(F)cc1)c1ccccc1, the growth falls from 104% to 101%.

Compared with O=C1Nc2ccccc2/C1=C/C(=O)c1ccc(N2CCCCC2)cc1, CC(C)C1=NOC(=O)C1=Cc1cn(-c2ccccc2)nc1-c1ccc(Cl)cc1 is lower in growth: 105% for the first, 84.9% for the second.

Compared with COc1ccc2nc3c(cc2c1)C(=O)CC(c1ccccc1)C3 (stereo not given), CC(=O)Nc1ccc2nc3ccc(NC(C)=O)cc3[n+](-c3ccccc3)c2c1 is higher in growth: 54.6% for the first, 166% for the second.

Compared with Oc1ccc(N=Nc2nccs2)c(O)c1, CCN(CC)CCCCCCNc1cccc2cc(Br)cnc12 is lower in growth: 118% for the first, 108% for the second.

First: Cc1cc(-c2ccc(N=Nc3c(S(=O)(=O)O)cc4cc(S(=O)(=O)O)cc(N)c4c3O)c(C)c2)ccc1N=Nc1cc(S(=O)(=O)O)c2ccccc2c1O
Second: CC(C)C1=NOC(=O)C1=Cc1cn(-c2ccccc2)nc1-c1cccc([N+](=O)[O-])c1
The growth of the first is higher: 107% for the first, 93.4% for the second.

Compared with COc1ccc(NC(=S)NNc2ccc(-c3ccc(OC)c(OC)c3)nn2)cc1, COc1cc(OC)cc(C(=O)Nc2cc(-c3cccnc3)nc(NCCCN3CCOCC3)n2)c1 is lower in growth: 113% for the first, 101% for the second.

Going from O=C1COCCN1c1ccc(Nc2nc(Cl)nc(N3CCOCC3)n2)cc1 to O=C(O)c1cccc(CN2CCN(c3cc4c(cc3F)c(=O)c(C(=O)O)cn4C3CC3)CC2)c1O, the growth rises from 101% to 106%.

Going from Cn1cc(-c2noc(-c3cn(C)c4ncc(F)cc34)n2)c2cc(Br)ccc21 to Brc1ccc2c(c1)CN(C1CCCCC1)CO2, the growth rises from 83.7% to 118%.

Compared with CCCC(NC(=O)OCc1ccccc1)C(=O)O (stereo not given), CC/C=C(\C)C(CCC)(CN=O)C(=O)OCC (stereo not given) is higher in growth: 92.8% for the first, 116% for the second.

In the case of C=CCCC1(C)NC(=O)NC1=O (stereo not given), the growth is reported as 106%.

Work on C#CCNC(=O)CC[C@]1(C)[C@H]2CC[C@@H]3[C@@H]([C@@](C)(O)CCC=C(C)C)CC[C@@]3(C)[C@]2(C)CC[C@H]1C(=C)C yielded a growth of 54.1% [100 µM].

O=[N+]([O-])c1cc([N+](=O)[O-])c(NN=C(c2ccc(O)cc2)c2ccc(O)cc2)cc1Cl was tested, and the growth was -90.3% (active).
In the case of C=C(C)[C@@H]1CC[C@]2(C(=O)NCCNCCNCCN)CC[C@]3(C)[C@H](CC[C@@H]4[C@@]5(C)CC[C@H](O)C(C)(C)[C@@H]5CC[C@]43C)[C@@H]12, the growth is reported as -98.7% [100 µM] (active).
In the case of CC1(C)NCCC[C@]2(C)[C@H]3C=CC4=C5C[C@](C)(CO)CC[C@]5(C)CC[C@@]4(C)[C@]3(C)CC[C@@H]12, the growth is reported as -97.3% [100 µM] (active).
COC(=O)c1c(C)[nH]c(/C=C2\N=C(c3ccc[nH]3)C=C2OC)c1C was tested, and the growth was -27.8% (active).
